The list is not random: actives were taken first. Their share in the collection is about 19%.
HT1080-NT tox – kills 2HG-producing HT-1080-NT fibrosarcoma cells | HT-1080-NT fibrosarcoma viability, CellTiter-Glo ATP luminescence, 48 h | Potency, µM (series often up to 46.1 µM), without a hit: at the top dose activity, negative = less viability, usual class: cytotoxic | actives 1.6% (n = 360,000);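 note: NT is the 2HG producing partner of a matched IDH1 knockdown line; 0% = DMSO-treated cells and -100% = media-only wells without cells; nearly all actives have a fitted effect of over 55% in size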
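A 48-hour cytotoxicity screen used HT-1080-NT cells plated 2 hours before compound delivery. ATP-based CellTiter-Glo luminescence measured viability, normalized to DMSO and no-cell controls.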
TDP1 cell noCPT – qHTS for Inhibitors of human tyrosyl-DNA phosphodiesterase 1 (TDP1): qHTS in cells in absence of CPT. DT40 Tdp1-/- hTDP1 cells, no CPT, ATP luminescence, 48 h. Potency, µM (top dose mostly 46.2 µM), inactives show top-dose activity change, negative = growth inhibition, usual class: inhibitors. actives 15% (n = 420,000); note: nearly all actives have a fitted effect of over 55% in size
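Stably hTDP1-transfected Tdp1-null chicken DT40 cells were treated with library compounds minus camptothecin and grown for at least 48 hr at 37 °C, after which cellular ATP was quantified by luminescence.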
KB-3-1 cytotox – kills parental KB-3-1 adenocarcinoma cells. KB-3-1 viability, CellTiter-Glo ATP luminescence, 72 h. Potency, µM (doses to about 46.1 µM), actives largely listed as cytotoxic. actives 1.4% (n = 400,000); note: nearly all actives have a fitted effect of over 60% in size
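72 h, 37 °C compound treatment of KB-3-1 parental cells; CellTiter-Glo added, 10 min, luminescence read. Data corrected against DMSO-only plates and normalized before curve fitting.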
HT1080 IDH1KD tx – HT-1080 IDH1 knockdown cell toxicity (counter line). Potency, µM (top dose mostly 46.1 µM), for the others: top-dose activity, negative = toxicity, most hits filed as cytotoxic. actives 2% (n = 360,000). AID 686971. HT-1080 IDH1 knockdown viability, ATP luminescence, 48 h;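 note: 0% = DMSO wells and -100% = cell-free medium wells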
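HT-1080-IDH1KD cells (IDH1 knocked down), 750/well in RPMI with 5% FBS, treated with compound 48 h at 37 degrees C. Viability by CellTiter-Glo luminescence, normalised to DMSO and no-cell wells; concentration-response curves classed.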
KB-V1 cytotox – KB-V1 MDR subline cytotoxicity. KB-V1 MDR cells viability, CellTiter-Glo, 72 h. Potency, µM (titrated, usually from 46.1 µM), hits mostly cytotoxic. actives 3.4% (n = 400,000). AID 1347076; note: nearly all actives have a fitted effect of over 60% in size
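Drug-selected KB-V1 cells, grown in DMEM lacking phenol red with 10% FBS, receive compound titrations; after three days at 37 degrees C, surviving cell ATP is quantified by CellTiter-Glo luminescence and responses normalized and curve-fitted.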
TDP1 cell CPT – DT40-hTDP1 cell growth loss with CPT; Potency, µM (doses to about 46.2 µM), without a hit: at the top dose activity change, negative = growth inhibition, usual class: inhibitors; chicken DT40 Tdp1-/-;hTDP1 cells + 20 nM CPT, ATP luminescence, 48 h; actives 12% (n = 420,000); note: nearly all actives have a fitted effect of over 55% in size
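Chicken DT40 Tdp1-/- cells stably complemented with human TDP1 were seeded at 400 cells/well in medium containing 20 nM camptothecin, exposed to pin-transferred compounds, and grown at 37 °C for at least 48 hr. Viability was read as ATP luminescence.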
Starred values were filed as active, the others as inactive; i = inactive; u = inconclusive; x = no result given; [ ] = dose if it differs, or a comment. Calls come from the whole dose curve; as a rule, active = well fitted curve in the direction sought with a large enough effect; inconclusive = small, poorly fitted or top-dose-only effect, or another doubt; inactive = no such curve, though single readings can be large; an effect the other way counts as inactive or inconclusive. Unless noted, % is set by controls: 0 for no effect and ±100 for the full control effect; potency is the fitted concentration of half-maximal effect.

SMILES | HT1080-NT tox | TDP1 cell noCPT | KB-3-1 cytotox | HT1080 IDH1KD tx | KB-V1 cytotox | TDP1 cell CPT
Cc1nnc2sc(-c3ccc(-c4ccc(Cl)c(C(F)(F)F)c4)o3)nn12 | 2% | u | i | 3% | 15µM* | u
CCC1(C)NC(=O)N(CC(=O)c2cc(C)n(C3CC3)c2C)C1=O (stereo unspecified) | 11% | u | i | 0% | i | u
O=C(c1ccc2n[nH]nc2c1)N1CCN(c2ccc(C(F)(F)F)cn2)CC1 | -7%[9.24 µM] | u | u | -4% | i | 16µM*
O=C(COC(=O)c1ccccc1OCc1ccc(Cl)cc1)NC1CC1 | 9% | -20% | i | 9% | i | u
CCOc1ccc(C(=O)c2cn(CC(=O)Nc3ccc4c(c3)OCO4)c3ccc(OCC)cc3c2=O)cc1 | x | 3.3µM* | i | x | i | u
O=C(CSCc1ccccc1)Nc1cccc(F)c1 | 2% | u | i | -3% | i | 7.3µM*
COc1cccc(CN2CCC2(C)C(=O)Nc2cnc3ccccc3c2)c1F (stereo unspecified) | -27% | 18µM* | i | u | u | u
COc1ccccc1Cc1nc2ccccc2nc1SCC(=O)N1CCC(C)CC1 | x | 9.2µM* | i | x | i | 16µM*
COC(=O)[C@]12CCCCC=C1N(CCC1=CCCCC1)C(=O)[C@H](CC(=O)N1CCC(c3ccccc3)CC1)C2 | u | 16µM* | i | u | u | u
C=CCC[C@H](Cc1ccc(F)cc1)C(=O)OC[C@H](Cc1c[nH]c2ccccc12)NC(=O)[C@H](CC=C)CC(=O)N[C@H](CO)Cc1ccccc1 | 0% | u | i | -1% | i | u
CCOC(=O)c1ccc(Oc2cc(C)nc(Cl)n2)cc1 | 25% | -23% | i | 20% | i | 4%
COc1ccccc1N1CCN(CC(O)COc2ccc(C)cc2C)CC1 (stereo unspecified) | -9% | u | i | -27% | i | u
COC(=O)C1=C(C)Nc2nnnn2C1c1cccnc1 (stereo unspecified) | -1% | -28% | i | 0% | i | -4%
Cc1cccn2c(=O)c3cc(C(=O)NC(C)(C)C)n(C)c3nc12 | x | 18µM* | x | x | x | u
Cc1ccc(C(=O)NC(=S)Nc2cc(-c3nc4ccccc4s3)ccc2C)cc1 | 23% | u | i | 10% | i | u
COc1cc(CN2c3ccc(Br)cc3C(=O)CS2(=O)=O)cc(OC)c1 | x | u | i | x | i | u
CCOC(=O)N1CCN(C(=O)CCc2ccc(S(=O)(=O)NCCc3ccccc3)cc2)CC1 | -8% | u | i | -18% | 16µM* | u
CCn1nc(C)cc1C(=O)NC1CCCc2c1cnn2-c1ccc(C)c(C)c1 (stereo unspecified) | -7% | u | x | u | x | u
COc1ccc(C(=O)NCC(c2cccnc2)N2CCN(c3ccccc3OC)CC2)cc1 (stereo unspecified) | x | 12µM* | i | x | i | 18µM*
COC(=O)C1CCCCN1Cc1ccc2c(c1)CN(Cc1cn[nH]c1-c1ccc(F)cc1)CCO2 (stereo unspecified) | x | u | x | x | x | 1%[9.04 µM]
Cc1ccc(CCNC(=O)c2ccc(CS(=O)(=O)c3ccc(Br)cc3)o2)cc1 | x | -2% | i | x | i | 0%
COC(=O)[C@@]12C[C@@H](CC(=O)NCc3cccs3)C(=O)N(CCc3ccc(OC)c(OC)c3)C1=CCC(C)(C)C2 | -16% | u | i | -16% | u | 21µM*
COc1ccc(S(=O)(=O)N2CCCC(C(=O)NCc3ccccn3)C2)cc1Cl (stereo unspecified) | 12% | -15% | i | 13% | i | u
O=C(Nc1cccc(-c2ccc(N3CCCCC3)nn2)c1)c1ccc(Br)o1 | -12% | 12µM* | i | -13% | u | 21µM*
CCOC(=O)C1CCCN(CC(=O)Nc2c(C(=O)OC)[nH]c3ccc(Br)cc23)C1 (stereo unspecified) | u | 21µM* | i | u | i | 16µM*
SMILES | HT1080-NT tox | TDP1 cell noCPT | KB-3-1 cytotox | HT1080 IDH1KD tx | KB-V1 cytotox | TDP1 cell CPT
Cc1ccc2c(c1)[C@H]1[C@H](CO2)[C@H](c2ccccc2)[C@]2(C)C(=O)N(Cc3ccc(Cl)cc3)CC(=O)N12 | -16% | 15µM* | u | 4% | u | u
CN(C)C(C(=O)Nc1cc(Cl)cc(Cl)c1)c1ccccc1 (stereo unspecified) | -18% | u | i | -24% | i | -3%
COc1ccc(NC(=O)CN2C(=O)CSc3ccc(S(=O)(=O)N4CCCC4)cc32)cc1OC | 0% | u | i | 6% | i | u
COCCc1ccc(OC2(C)CCN(Cc3cccc(OC)c3OC)C2)cc1 (stereo unspecified) | -4% | -11% | i | 0% | i | u
Cc1cccn2c(=O)c(C=O)c(Nc3ccccc3)nc12 | 28% | u | i | 10% | i | -27%
COc1cc(C(=O)N(Cc2cccc(Cl)c2)C2CCS(=O)(=O)C2)cc(OC)c1OC (stereo unspecified) | 0% | -20% | i | 20% | i | -23%
C=CCN(c1ccccc1Cl)S(=O)(=O)c1cc(C(=O)N2CCCC2)ccc1Cl | 0% | u | i | -1% | u | u
COC(=O)CCn1nc(-c2ccc(Cl)cc2)c2ccccc2c1=O | -10% | u | i | 0% | i | -24%
C=CCn1c(C)cc(-c2csc(NC(=O)C3CCN(c4ncnc5sc(C)c(C)c45)CC3)n2)c1C | -5% | 21µM* | i | 1% | i | u
C[C@H](NC(=O)c1nc[nH]c1C(=O)NC1CCN(C(=O)OC(C)(C)C)CC1)C(=O)OC(C)(C)C | -2% | u | i | -2% | i | 18µM*
CN(CC(=O)OCC(=O)NC1CCCC1)S(=O)(=O)c1ccc(Cl)cc1 | -4% | 22% | u | -1% | i | -10%
O=C(NCCCn1ccnc1)c1cccc(Br)c1 | 11% | 7% | i | 10% | i | 2%
CCCCOc1ccc2c(c1)/C(=C(\C(Cl)=C(Cl)Cl)[N+](=O)[O-])N2 | 9% | -22% | u | -2% | 21µM* | -24%
CC(=O)c1cccc(NC(=O)c2ccc(CN3CCc4ccccc4C3)cc2)c1 | -25% | -20% | i | -11% | i | -27%
Cc1ccc2nc3c(cc(C(N)=S)c(=N)n3CCCOC(C)C)c(=O)n2c1 | u | 16µM* | u | 11µM* | u | 16µM*
C[C@H](NC(=O)OC(C)(C)C)c1nnc(SCC(=O)c2ccc(Cl)cc2)o1 | -11% | 21µM* | i | -1% | u | 16µM*
COc1ccc(OCC(=O)N/N=C\c2ccco2)cc1 | 9% | -13% | i | 13% | i | -10%
Cc1cccc(Nc2nnc(SCC(=O)Nc3ccccc3[N+](=O)[O-])s2)c1C | -17% | u | i | -25% | u | u
CC(=O)Oc1[nH]c(=O)c2cccc3c2c1CCC3 | -12% | 29µM* | i | 2% | i | u

Compound activity: PubChem, National Center for Advancing Translational Sciences (NCATS)
